Laboratory results: publication PMC7862700, “An all-to-all approach to the identification of sequence-specific readers for epigenetic DNA modifications on cytosine”

Experiments:
Assay in all cases: DAPPL (digital affinity profiling via proximity ligation, sequencing); 10 mM Tris-HCl pH 7.5, 50 mM NaCl, 1 mM DTT, 4% glycerol, room temperature, 30 min; GST-TFs on glutathione beads, 16-mer random dsDNA library, 0.1% formaldehyde crosslink after washing; high values mean tight binding
Settings in all cases: protein: recombinant; tags: N-terminal GST; dsDNA, one strand shown
ELK1 = target: T1, ELK1 (Homo sapiens, UniProt P19419 1-428)
T1 sequence: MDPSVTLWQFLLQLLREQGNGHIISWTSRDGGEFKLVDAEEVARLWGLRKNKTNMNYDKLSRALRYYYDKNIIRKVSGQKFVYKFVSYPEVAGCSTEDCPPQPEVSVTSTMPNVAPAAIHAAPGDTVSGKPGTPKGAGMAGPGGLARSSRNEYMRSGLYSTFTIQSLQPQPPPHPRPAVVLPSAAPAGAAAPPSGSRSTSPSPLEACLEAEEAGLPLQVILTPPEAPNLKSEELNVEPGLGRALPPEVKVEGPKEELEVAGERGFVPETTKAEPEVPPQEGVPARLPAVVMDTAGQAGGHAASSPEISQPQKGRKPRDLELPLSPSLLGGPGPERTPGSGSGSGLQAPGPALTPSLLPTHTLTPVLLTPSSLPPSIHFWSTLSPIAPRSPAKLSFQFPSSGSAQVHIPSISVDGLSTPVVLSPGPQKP
Outline: (§1)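 Sequencing on an Illumina NextSeq500 followed washing, crosslinking with 0.1% formaldehyde, proximity ligation (BsaI/T4 ligase, 1 h, 37 °C) and PCR amplification of pools that had been incubated for 30 min at room temperature with 200 nmole of a random double-stranded 16-mer DNA library in Tris/NaCl/DTT/glycerol buffer. Each pool held DNA-barcoded human transcription factors, expressed in yeast as GST fusions and captured on glutathione beads, plus a tag-only sample. Binding signal is a hexamer's read frequency for a factor divided by its frequency in the tag-only sample.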

GABPA = target: T2, GABPA (Homo sapiens, UniProt Q06546 1-454)
T2 sequence: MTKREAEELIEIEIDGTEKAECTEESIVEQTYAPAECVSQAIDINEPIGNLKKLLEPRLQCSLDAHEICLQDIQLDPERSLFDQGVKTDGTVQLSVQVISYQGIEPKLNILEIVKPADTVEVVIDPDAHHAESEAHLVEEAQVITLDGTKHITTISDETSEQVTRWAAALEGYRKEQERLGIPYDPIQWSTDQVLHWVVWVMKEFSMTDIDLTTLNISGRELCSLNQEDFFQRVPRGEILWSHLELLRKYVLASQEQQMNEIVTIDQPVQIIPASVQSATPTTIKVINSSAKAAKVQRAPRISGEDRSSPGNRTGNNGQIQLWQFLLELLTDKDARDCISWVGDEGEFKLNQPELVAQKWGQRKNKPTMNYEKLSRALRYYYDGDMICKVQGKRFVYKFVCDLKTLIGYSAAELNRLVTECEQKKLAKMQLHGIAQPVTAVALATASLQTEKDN
Outline: as §1

SPIB = SPIB (Homo sapiens, UniProt Q01892 1-262)
Outline: as §1

ETV5 = ETV5 (Homo sapiens, UniProt P41161 1-510)
Outline: as §1

ELK4 = target: T3, ELK4 (Homo sapiens, UniProt P28324-2 1-405)
T3 sequence: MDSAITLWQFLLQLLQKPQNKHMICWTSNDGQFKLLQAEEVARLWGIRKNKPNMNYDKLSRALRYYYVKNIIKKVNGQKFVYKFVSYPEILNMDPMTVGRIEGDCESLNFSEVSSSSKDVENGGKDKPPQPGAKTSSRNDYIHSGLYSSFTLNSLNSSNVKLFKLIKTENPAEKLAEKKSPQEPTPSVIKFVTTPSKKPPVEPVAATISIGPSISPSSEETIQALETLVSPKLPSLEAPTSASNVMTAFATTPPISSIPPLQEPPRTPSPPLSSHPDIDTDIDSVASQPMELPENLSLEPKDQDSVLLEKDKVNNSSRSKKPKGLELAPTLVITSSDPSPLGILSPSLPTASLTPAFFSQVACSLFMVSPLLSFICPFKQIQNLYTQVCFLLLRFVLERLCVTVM
Outline: as §1

ETV2 = target: T4, ETV2 (Homo sapiens, UniProt O00321 1-342)
T4 sequence: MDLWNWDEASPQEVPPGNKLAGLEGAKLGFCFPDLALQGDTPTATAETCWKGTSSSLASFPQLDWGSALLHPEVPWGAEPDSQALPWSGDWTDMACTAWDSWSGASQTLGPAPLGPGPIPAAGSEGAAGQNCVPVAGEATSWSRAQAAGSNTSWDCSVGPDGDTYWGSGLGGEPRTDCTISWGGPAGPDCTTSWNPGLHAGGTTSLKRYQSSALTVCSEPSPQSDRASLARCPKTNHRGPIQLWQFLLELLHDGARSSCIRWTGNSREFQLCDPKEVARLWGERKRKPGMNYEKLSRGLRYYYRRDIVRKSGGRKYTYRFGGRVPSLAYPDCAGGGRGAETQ
Outline: as §1

ELF3 = target: T5, ELF3 (Homo sapiens, UniProt P78545 1-371)
T5 sequence: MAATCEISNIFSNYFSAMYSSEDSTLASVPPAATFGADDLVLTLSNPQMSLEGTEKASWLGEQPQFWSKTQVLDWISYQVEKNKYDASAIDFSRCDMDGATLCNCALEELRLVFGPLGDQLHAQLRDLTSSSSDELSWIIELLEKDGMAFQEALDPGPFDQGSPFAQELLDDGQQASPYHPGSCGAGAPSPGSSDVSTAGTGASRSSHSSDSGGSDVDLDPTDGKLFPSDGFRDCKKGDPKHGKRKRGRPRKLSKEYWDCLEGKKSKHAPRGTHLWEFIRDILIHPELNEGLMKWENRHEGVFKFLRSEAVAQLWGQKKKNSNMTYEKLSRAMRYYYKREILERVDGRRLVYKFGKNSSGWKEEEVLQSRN
Outline: as §1

ETV1 = ETV1 (Homo sapiens, UniProt P50549 1-477)
Outline: as §1

ETV3L = target: T6, ETV3L (Homo sapiens, UniProt Q6ZN32 1-361)
T6 sequence: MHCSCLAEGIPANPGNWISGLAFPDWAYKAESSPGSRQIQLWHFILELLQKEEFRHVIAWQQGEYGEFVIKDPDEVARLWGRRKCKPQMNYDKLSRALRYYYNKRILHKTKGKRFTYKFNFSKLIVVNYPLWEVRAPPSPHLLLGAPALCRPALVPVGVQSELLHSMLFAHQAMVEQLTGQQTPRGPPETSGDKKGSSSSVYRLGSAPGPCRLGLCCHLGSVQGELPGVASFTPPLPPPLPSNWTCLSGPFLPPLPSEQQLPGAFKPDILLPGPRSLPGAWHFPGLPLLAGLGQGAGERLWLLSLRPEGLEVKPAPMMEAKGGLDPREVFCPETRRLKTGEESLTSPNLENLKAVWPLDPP
Outline: as §1

ETS2 = target: T7, ETS2 (Homo sapiens, UniProt P15036 1-469)
T7 sequence: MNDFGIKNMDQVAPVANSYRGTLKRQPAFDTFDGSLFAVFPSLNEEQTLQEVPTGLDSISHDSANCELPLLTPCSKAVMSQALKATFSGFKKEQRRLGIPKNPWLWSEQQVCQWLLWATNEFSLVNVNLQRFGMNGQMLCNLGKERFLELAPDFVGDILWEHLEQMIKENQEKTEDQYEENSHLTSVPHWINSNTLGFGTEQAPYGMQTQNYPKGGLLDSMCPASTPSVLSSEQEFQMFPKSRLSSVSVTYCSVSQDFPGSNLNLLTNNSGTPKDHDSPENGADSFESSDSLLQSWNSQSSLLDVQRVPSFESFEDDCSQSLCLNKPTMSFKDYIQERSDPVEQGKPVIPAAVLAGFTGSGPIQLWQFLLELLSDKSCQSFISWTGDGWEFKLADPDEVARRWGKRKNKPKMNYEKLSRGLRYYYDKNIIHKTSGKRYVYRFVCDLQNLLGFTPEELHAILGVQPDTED
Outline: as §1

SPDEF = target: T8, SPDEF (Homo sapiens, UniProt O95238 1-335)
T8 sequence: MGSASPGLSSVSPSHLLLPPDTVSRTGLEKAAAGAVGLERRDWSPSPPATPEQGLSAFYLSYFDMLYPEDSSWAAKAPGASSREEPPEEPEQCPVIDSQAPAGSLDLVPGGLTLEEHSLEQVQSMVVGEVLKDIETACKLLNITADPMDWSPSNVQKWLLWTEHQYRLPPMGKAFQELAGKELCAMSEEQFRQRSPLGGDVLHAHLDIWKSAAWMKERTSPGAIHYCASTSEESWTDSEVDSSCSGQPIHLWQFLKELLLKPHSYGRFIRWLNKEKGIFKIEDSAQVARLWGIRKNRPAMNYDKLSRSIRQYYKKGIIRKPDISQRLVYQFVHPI
Outline: as §1

ETV7 = target: T9, ETV7 (Homo sapiens, UniProt Q9Y603 1-341)
T9 sequence: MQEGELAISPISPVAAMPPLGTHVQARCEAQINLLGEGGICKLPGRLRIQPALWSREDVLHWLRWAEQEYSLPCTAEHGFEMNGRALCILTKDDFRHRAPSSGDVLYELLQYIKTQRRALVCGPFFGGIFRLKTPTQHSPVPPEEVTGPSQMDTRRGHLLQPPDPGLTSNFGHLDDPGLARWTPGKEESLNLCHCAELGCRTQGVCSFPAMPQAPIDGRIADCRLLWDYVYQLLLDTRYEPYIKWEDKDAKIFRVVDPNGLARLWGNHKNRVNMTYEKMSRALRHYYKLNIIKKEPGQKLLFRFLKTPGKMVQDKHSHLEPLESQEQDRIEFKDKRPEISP
Outline: as §1

ETV3 = target: T10, ETV3 (Homo sapiens, UniProt P41162-2 1-143)
T10 sequence: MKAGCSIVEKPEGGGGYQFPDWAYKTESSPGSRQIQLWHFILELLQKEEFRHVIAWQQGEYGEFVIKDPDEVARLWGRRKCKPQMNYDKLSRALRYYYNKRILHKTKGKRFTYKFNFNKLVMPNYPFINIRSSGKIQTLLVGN
Outline: as §1

ETV6 = ETV6 (Homo sapiens, UniProt P41212 1-452)
Outline: as §1

Sequence of SPIB (Q01892 whole entry): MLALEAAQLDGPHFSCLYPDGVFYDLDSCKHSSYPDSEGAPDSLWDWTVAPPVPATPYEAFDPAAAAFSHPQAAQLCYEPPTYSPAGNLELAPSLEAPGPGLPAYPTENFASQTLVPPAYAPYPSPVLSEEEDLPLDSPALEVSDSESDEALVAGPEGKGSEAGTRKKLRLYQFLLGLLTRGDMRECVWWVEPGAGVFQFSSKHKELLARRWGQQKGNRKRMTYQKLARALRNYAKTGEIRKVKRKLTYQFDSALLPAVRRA
Sequence of ETV1 (P50549 whole entry): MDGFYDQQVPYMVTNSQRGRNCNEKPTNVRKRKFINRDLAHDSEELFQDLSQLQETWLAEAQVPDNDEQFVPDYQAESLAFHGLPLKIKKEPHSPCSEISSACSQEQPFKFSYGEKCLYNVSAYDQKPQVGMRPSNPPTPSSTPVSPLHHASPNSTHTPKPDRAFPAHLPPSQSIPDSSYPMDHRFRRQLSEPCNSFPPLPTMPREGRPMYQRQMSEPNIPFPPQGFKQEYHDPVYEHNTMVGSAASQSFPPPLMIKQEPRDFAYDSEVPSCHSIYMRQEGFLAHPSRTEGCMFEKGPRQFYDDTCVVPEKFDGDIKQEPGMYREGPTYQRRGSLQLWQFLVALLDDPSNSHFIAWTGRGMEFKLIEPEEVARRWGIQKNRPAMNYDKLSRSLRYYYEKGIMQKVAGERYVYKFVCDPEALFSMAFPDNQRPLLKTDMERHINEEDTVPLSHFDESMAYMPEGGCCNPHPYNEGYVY
Sequence of ETV5 (P41161 whole entry): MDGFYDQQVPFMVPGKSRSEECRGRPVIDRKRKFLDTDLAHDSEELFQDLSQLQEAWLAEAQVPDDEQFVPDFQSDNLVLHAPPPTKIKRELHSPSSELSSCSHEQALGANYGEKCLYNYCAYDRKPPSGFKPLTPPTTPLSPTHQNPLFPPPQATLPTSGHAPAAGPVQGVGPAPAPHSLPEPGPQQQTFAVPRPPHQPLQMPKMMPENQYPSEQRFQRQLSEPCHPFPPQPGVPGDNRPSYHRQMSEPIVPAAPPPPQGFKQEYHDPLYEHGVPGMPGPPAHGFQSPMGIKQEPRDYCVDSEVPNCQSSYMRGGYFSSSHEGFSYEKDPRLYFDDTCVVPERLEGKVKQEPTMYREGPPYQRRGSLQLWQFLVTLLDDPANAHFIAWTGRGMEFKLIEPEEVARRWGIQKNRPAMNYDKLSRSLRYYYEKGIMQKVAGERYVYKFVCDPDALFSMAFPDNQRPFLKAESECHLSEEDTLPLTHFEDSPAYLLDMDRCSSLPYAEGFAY
Sequence of ETV6 (P41212 whole entry): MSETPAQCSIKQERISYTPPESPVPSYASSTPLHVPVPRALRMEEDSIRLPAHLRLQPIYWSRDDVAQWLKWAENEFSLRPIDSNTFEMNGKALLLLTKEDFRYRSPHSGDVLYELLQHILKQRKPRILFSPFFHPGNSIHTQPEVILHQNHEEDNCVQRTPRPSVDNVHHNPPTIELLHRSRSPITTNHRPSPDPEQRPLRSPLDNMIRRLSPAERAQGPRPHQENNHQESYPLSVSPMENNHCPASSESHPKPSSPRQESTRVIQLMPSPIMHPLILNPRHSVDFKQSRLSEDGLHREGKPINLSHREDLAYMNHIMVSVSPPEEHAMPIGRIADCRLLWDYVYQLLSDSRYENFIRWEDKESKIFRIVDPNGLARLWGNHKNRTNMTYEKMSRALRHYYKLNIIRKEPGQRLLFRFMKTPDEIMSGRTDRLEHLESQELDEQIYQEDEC

CGTTTG was tested, and the binding signal (ELK1) was 1.03 fold enrichment (6-mer frequency, TF over GST control), the binding signal (GABPA) was 1.03 fold enrichment (6-mer frequency, TF over GST control) and the binding signal (SPIB) was 1.06 fold enrichment (6-mer frequency, TF over GST control). For the same sequence, the binding signal (ETV5) was 1.01 fold enrichment (6-mer frequency, TF over GST control), the binding signal (ELK4) was 1.07 fold enrichment (6-mer frequency, TF over GST control) and the binding signal (ETV2) was 1.16 fold enrichment (6-mer frequency, TF over GST control). For the same sequence, the binding signal (ELF3) was 1.02 fold enrichment (6-mer frequency, TF over GST control), the binding signal (ETV1) was 1.06 fold enrichment (6-mer frequency, TF over GST control) and the binding signal (ETV3L) was 1 fold enrichment (6-mer frequency, TF over GST control). For the same sequence, the binding signal (ETS2) was 1.06 fold enrichment (6-mer frequency, TF over GST control), the binding signal (SPDEF) was 1.01 fold enrichment (6-mer frequency, TF over GST control) and the binding signal (ETV7) was 1.21 fold enrichment (6-mer frequency, TF over GST control). The binding signal (ETV3) was 1.08 fold enrichment (6-mer frequency, TF over GST control) and the binding signal (ETV6) was 1.01 fold enrichment (6-mer frequency, TF over GST control).
